The source made the active and inactive calls.
Legend:
[1] = small molecules captured by biotinylated probe aFSTL3 – biochemical, small-molecule microarray, fluorescence 635/667, stem cell growth factor project, primary screen (AID 1064); details: higher = more signal;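 note: measures binding of the biotinylated anti-FSTL3 antibody to printed compounds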
[2] = binders from COS7 lysate, DM2A8 probe, primary screen, torsin A project, cell lysate, small-molecule microarray, fluorescence 635/667 (AID 1065); details: higher = more signal, COS7 lysate expressing mutant human TOR1A
[3] = small molecules captured by biotinylated probe aFGF2 – biochemical, small-molecule microarray, fluorescence 635/667, stem cell growth factor project, primary screen (AID 1067); details: higher = more signal;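 note: measures binding of biotinylated aFGF2 protein to printed compounds on slides; z-score merges feature fluorescence and signal-to-noise across triplicate slides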
[4] = small molecules captured by biotinylated probe aFGF10 – biochemical, small-molecule microarray, fluorescence 635/667, stem cell growth factor project, primary screen (AID 1071); details: higher = more signal;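 note: score merges 667 nm spot intensity and signal to noise from triplicate slides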
[5] = target: Neurogenic locus notch homolog protein 2 (Homo sapiens) (UniProt Q04721); assay: small molecules binding Notch2 protein – biochemical, small-molecule microarray, 635 nm fluorescence, stem cell growth factors, primary screen (AID 1073); details: higher = more signal
[6] = target: Pro-neuregulin-1, membrane-bound isoform (Homo sapiens) (UniProt Q02297); assay: small molecules binding neuregulin-1 protein – biochemical, small-molecule microarray, fluorescence 635/667, psychiatric disease protein project, primary screen (AID 1075); details: NRG1 binding, 635 nm fluorescence, higher = more signal;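 note: score combines 667 nm spot fluorescence with signal to noise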
Pro-neuregulin-1, membrane-bound isoform (Homo sapiens), sequence (Q02297 whole entry, looked up, the tested form may be a part, canonical isoform): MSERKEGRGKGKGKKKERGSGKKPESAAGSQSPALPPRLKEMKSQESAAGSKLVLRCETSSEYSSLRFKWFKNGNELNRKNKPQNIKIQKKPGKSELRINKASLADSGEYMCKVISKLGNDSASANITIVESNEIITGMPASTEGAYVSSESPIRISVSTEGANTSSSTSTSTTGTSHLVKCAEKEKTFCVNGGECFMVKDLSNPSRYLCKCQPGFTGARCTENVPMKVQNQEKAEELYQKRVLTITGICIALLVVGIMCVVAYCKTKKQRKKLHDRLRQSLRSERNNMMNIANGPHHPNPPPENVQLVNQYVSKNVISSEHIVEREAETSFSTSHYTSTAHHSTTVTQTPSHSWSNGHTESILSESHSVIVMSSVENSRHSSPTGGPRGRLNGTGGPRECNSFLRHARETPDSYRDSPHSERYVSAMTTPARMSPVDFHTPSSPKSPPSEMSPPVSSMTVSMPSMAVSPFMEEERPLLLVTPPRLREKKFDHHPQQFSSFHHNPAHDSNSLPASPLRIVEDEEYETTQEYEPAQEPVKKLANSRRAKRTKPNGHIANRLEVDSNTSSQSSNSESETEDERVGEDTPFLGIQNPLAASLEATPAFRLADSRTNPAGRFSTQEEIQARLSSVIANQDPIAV

[7] = tested on: Neuregulin-1 EGF-like domain; assay: small molecules binding NRG1 EGF domain – biochemical, small-molecule microarray, 635 nm fluorescence, primary screen (AID 1081); details: higher = more signal;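 note: binding of the protein to compounds printed on small-molecule microarray slides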
[8] = FRG1 expression reporter modulators in myotubes – cell-based, C2C12 myotubes, firefly/Renilla luciferase, luminescence, FRG1 inhibition for FSHD, primary screen (AID 1084); details: FRG1 promoter luciferase, higher = more signal, called active from +8 up or from −8 down
[9] = small molecules captured by biotinylated probe aFST – biochemical, small-molecule microarray, fluorescence 635/667, stem cell growth factor project, primary screen (AID 1086); details: higher = more signal;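 note: score merges 667 nm fluorescence with signal-to-noise of each printed compound spot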
[10] = binders of probe aHhip on microarray, primary screen, stem cell growth factor project, biochemical, small-molecule microarray, fluorescence 635/667 (AID 1087); details: higher = more signal;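 note: score merges spot fluorescence at 667nm with spot signal to noise ratio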
[11] = tested on: PRMT1 (protein arginine N-methyltransferase 1); assay: small molecules binding arginine methyltransferase PRMT1 – biochemical, small-molecule microarray, 635 nm fluorescence, primary screen (AID 1088); details: higher = more signal;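 note: binding of Prmt1 protein to compounds spotted on small-molecule microarray slides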
[12] = growth effects on S. cerevisiae YJM789 – YJM789 clinical isolate, OD600, 24 h, basal, primary screen (AID 1089); details: higher = more signal, called active from +8 up or from −8 down;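 note: growth of clinical yeast isolate S. cerevisiae YJM 789 seeded 1000 cells per well; test concentration not given here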
[13] = S. pombe growth modifiers, basal conditions – strain 972, OD600, 24 h, no modulator, primary screen (AID 1090);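 note: basal condition with compound alone and no growth modifier present; test concentration not given here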; details: S. pombe 972 growth, higher = more signal, called active from +8 up or from −8 down
[14] = budding yeast growth modifiers under rapamycin – strain BY4716, OD600, 96 h, primary screen (AID 1091); note: test concentration not given here; details: S. cerevisiae BY4716 + rapamycin, higher = more signal, called active from +8 up or from −8 down
[15] = target: Torsin-1A-interacting protein 2 (Homo sapiens) (UniProt Q8NFQ8); assay: small molecules binding lysate-expressed LULL1 – cell lysate, human LULL1 lysate, 635/667 nm fluorescence, primary screen (AID 1092); details: small-molecule microarray, hLULL1 lysate binding, 635 nm fluorescence; higher = more signal;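 note: probe is lysate of COS7 cells overexpressing human LULL1; score merges per-feature 667 nm fluorescence with signal-to-noise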
Torsin-1A-interacting protein 2 (Homo sapiens), sequence (Q8NFQ8 whole entry, looked up): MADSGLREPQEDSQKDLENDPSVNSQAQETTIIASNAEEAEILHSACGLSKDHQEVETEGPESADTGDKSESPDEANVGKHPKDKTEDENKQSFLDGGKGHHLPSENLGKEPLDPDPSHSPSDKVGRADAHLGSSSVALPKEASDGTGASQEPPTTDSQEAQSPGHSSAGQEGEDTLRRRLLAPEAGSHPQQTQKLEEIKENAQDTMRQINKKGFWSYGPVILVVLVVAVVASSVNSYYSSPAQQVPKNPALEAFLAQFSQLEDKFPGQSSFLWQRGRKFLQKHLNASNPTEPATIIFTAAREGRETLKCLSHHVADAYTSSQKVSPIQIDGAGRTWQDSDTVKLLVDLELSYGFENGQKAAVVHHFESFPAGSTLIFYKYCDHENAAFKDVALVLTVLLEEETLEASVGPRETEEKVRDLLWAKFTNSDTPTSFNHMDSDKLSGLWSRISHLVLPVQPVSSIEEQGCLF

[16] = optical density change of DRC41 E. coli – strain DRC41, OD650, 24 h, E. coli filamentation project, primary screen (AID 1093);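 note: MC1000 strain lacking acrAB efflux and sulA so SOS filamentation is blocked; test concentration not given here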; details: E. coli DRC41 growth, higher = more signal, called active from +8 up or from −8 down
[17] = probe aLefty2 binding to arrayed compounds – biochemical, biotinylated probe, 635/667 nm fluorescence, primary screen (AID 1094); details: small-molecule microarray, higher = more signal;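 note: score merges spot fluorescence near 667 nm with spot signal-to-noise ratio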
[18] = tested on: Noggin (protein binding on small-molecule microarray); assay: small molecules binding Noggin protein – biochemical, 635/667 nm fluorescence, primary screen (AID 1095); details: 635 nm fluorescence, higher = more signal;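 note: score merges 667 nm feature fluorescence with signal to noise over triplicate slides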
[19] = target: Neurogenic locus notch homolog protein 3 (Homo sapiens) (UniProt Q9UM47); assay: small molecules binding NOTCH3 protein – biochemical, 635/667 nm fluorescence, primary screen (AID 1096); details: small-molecule microarray, 635 nm fluorescence, higher = more signal
Neurogenic locus notch homolog protein 3 (Homo sapiens), sequence (Q9UM47 whole entry, looked up): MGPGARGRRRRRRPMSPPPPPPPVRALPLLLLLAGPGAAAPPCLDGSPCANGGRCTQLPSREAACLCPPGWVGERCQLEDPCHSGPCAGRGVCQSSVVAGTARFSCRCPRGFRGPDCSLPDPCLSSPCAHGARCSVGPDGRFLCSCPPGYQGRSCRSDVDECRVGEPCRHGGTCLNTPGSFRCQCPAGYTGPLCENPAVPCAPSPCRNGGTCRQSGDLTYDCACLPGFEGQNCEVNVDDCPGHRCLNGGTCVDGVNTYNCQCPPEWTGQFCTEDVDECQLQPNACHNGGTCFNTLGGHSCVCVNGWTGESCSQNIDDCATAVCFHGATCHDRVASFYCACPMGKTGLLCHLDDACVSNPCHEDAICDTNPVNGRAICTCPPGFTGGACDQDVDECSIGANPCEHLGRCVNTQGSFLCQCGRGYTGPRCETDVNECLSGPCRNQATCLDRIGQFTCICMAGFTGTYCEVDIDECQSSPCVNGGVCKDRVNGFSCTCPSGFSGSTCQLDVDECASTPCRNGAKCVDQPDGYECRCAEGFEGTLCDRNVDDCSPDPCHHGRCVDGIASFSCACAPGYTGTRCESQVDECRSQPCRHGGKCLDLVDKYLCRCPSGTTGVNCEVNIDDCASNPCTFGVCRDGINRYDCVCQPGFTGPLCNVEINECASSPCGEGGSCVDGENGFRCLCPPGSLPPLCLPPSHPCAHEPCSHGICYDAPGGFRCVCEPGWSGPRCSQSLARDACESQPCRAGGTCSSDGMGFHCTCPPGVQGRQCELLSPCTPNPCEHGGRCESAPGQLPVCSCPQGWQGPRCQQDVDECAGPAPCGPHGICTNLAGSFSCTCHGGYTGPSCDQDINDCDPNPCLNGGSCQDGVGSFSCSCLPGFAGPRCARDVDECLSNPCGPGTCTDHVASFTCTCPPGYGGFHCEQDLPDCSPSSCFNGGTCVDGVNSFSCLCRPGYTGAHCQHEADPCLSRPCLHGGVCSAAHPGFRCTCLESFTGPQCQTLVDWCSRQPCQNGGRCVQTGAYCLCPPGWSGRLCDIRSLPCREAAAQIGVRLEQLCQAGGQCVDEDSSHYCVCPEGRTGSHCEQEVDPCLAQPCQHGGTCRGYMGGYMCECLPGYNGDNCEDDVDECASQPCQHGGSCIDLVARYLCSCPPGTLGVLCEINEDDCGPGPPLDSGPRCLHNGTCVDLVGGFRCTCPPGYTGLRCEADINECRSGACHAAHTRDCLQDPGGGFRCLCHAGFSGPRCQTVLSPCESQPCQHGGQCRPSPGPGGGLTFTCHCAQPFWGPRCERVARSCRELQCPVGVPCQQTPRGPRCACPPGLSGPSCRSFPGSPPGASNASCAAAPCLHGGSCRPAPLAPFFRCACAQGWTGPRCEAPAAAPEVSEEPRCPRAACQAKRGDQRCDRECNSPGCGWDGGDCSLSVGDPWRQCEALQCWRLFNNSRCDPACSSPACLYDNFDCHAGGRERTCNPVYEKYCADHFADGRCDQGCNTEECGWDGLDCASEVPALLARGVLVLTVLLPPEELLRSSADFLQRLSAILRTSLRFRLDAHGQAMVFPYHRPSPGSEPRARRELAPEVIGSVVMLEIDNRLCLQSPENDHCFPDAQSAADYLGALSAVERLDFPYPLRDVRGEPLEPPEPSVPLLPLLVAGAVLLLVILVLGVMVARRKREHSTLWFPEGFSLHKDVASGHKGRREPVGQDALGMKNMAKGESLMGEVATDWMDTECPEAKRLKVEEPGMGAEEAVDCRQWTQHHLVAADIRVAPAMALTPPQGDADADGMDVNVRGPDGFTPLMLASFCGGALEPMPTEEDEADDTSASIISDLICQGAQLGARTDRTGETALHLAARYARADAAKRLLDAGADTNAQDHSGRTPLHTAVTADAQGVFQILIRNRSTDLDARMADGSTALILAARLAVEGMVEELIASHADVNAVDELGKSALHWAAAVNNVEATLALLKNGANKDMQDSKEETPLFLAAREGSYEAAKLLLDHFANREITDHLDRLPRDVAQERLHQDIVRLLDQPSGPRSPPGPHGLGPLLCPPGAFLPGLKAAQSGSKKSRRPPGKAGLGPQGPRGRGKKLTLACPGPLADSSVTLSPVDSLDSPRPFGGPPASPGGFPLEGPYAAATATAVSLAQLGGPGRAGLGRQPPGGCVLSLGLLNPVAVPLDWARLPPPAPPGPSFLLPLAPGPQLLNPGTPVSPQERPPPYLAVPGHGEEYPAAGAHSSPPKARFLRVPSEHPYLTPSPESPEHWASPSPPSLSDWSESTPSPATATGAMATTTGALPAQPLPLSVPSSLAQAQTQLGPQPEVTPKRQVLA

[20] = probe aEGFR binding to arrayed compounds – biochemical, biotinylated probe, 635/667 nm fluorescence, primary screen (AID 1097); details: small-molecule microarray, higher = more signal;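 note: probe is a biotinylated anti-EGFR antibody binding compounds printed on slides; score combines fluorescence near 667 nm and signal to noise of each spot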

Row | SMILES | composite z-score [1] | composite z-score [2] | composite z-score [3] | composite z-score [4] | composite z-score [5] | composite z-score [6] | composite z-score [7] | z-score [8] | composite z-score [9] | composite z-score [10] | composite z-score [11] | z-score [12] | z-score [13] | z-score [14] | composite z-score [15] | z-score [16] | composite z-score [17] | composite z-score [18] | composite z-score [19] | composite z-score [20]
1 | CCOC(=O)C[C@H]1[C@H](OC(=O)Cc2ccc3c(c2)OCO3)[C@@H](NC(=O)Cc2ccc(OC)cc2)c2cc(OCCCO)ccc2N1C(=O)c1ccc2ccccc2n1 | -0.362 | 0.401 | -0.104 | 0.466 | 0.255 | 0.371 | 0.752 | -3.56 (inactive) | 0.103 | -0.274 | 0.317 | -2.05 (inactive) | -1.34 (inactive) | 0.758 (inactive) | 0.708 | 2.08 (inactive) | -0.137 | 0.14 | 0.32 | -0.146
2 | CC(C)C[C@@H]1NC(=O)[C@@H]2C[C@H](C(=O)NCCCCCN)[C@H](c3ccc(O)cc3)N2C1=O | 0.347 | 0.174 | -0.0909 | 0.335 | 0.727 | 1.26 | 1.3 | -0.375 (inactive) | 0.371 | 0.0854 | 1.57 | 0.563 (inactive) | 0.32 (inactive) | 0.965 (inactive) | 2.57 | -0.687 (inactive) | -0.109 | 1.47 | 0.894 | -0.0078
3 | C=CC[C@]1(C(=O)O)COC(c2ccc(OCCCO)cc2)=N1 | -0.151 | 0.273 | -0.0538 | -0.114 | 0.675 | 1.79 | 1.07 | 0.519 (inactive) | 0.403 | -0.249 | 0.262 | -0.396 (inactive) | -0.636 (inactive) | -0.581 (inactive) | 3.36 | -0.204 (inactive) | -0.0784 | 0.253 | 0.0614 | -0.0828
4 | COC(=O)[C@@]1(Cc2ccc(OC)cc2)[C@H]2c3cc(C(=O)N(C)C)n(C[C@H](O)CO)c3C[C@H]2CN1C(=O)c1ccccc1 | 1.37 | 1.31 | 0.263 | 0.504 | 1.76 | 1.25 | 1.2 | 1.55 (inactive) | 1.73 | 0.284 | 0.0724 | 0.398 (inactive) | 0.251 (inactive) | 0.878 (inactive) | 2.92 | -1.02 (inactive) | 0.955 | -0.826 | 1.05 | 0.269
5 | CC(C)OC(=O)C=C1C[C@@H](c2ccc(C(F)(F)F)cc2)O[C@@H](c2ccc(C(F)(F)F)cc2)O1 | -0.187 | 1.92 | -0.0288 | 0.891 | -0.316 | 1.08 | 1 | 0.337 (inactive) | 0.0006 | -0.214 | 1.16 | -1.84 (inactive) | -7.12 (inactive) | -1.52 (inactive) | 2.66 | 0.374 (inactive) | -0.241 | 0.105 | 0.324 | -0.195
6 | COc1cc2c(cc1OC)CN(C(=O)[C@@H]1[C@H]3C(=O)O[C@H](c4ccccc4)[C@H](c4ccccc4)N3[C@H](c3ccc(OCCO)cc3)[C@@]13C(=O)Nc1ccccc13)CC2 | -0.164 | 0.562 | 0.0373 | 1.01 | 1.16 | 1.42 | 1.23 | 2.03 (inactive) | 0.29 | 0.0139 | 1.54 | 3.17 (inactive) | 1.16 (inactive) | 5.44 (inactive) | 3 | 0.761 (inactive) | -0.126 | 1.32 | 1.15 | 0.134
7 | C=C[C@@H](COC(C)=O)N(C(=O)OC(C)(C)C)S(=O)(=O)c1ccc(Br)cc1 | 0.0095 | 1.66 | -0.0005 | 0.358 | 0.401 | 0.33 | 1.01 | -3.97 (inactive) | 0.157 | 0.157 | 0.832 | -0.152 (inactive) | -1.54 (inactive) | -0.666 (inactive) | 0.519 | 0.411 (inactive) | 0.132 | 0.841 | 0.782 | 0.0709
8 | C=CCC(OC(C)=O)[C@@H]1[C@@H](N(Cc2cc3ccccc3o2)C(=O)c2ccc(-c3ccccc3)cc2)c2cc(OCCCO)ccc2N1C(=O)c1ccc2ccccc2c1 (stereo not given in full) | -0.0256 | -0.262 | 0.0405 | -0.0863 | 0.251 | 0.0445 | -0.341 | -3.52 (inactive) | 0.679 | -0.214 | 0.0279 | 0.271 (inactive) | 0.314 (inactive) | 1.03 (inactive) | 1.1 | -0.704 (inactive) | -0.0485 | 0.228 | 0.391 | -0.0981
9 | C=CCC(OC(C)=O)[C@@H]1[C@@H](N(Cc2ccc(-c3ccccc3)cc2)C(=O)Cc2ccc(F)cc2)c2cc(OCCCO)ccc2N1C(=O)Cc1ccc(OC)cc1 (stereo not given in full) | -0.134 | 0.132 | -0.172 | 0.295 | -0.437 | 0.0936 | -0.438 | -0.528 (inactive) | 0.121 | -0.175 | -0.712 | 0.111 (inactive) | 0.278 (inactive) | -0.0946 (inactive) | 0.311 | 0.245 (inactive) | 0.0731 | -0.128 | -0.241 | -0.204
10 | CN(C)C(=O)[C@@]1(Cc2ccccc2CN=[N+]=[N-])N=C(c2ccc(OCCCO)cc2)O[C@H]1c1ccccc1CN=[N+]=[N-] | 0.262 | -0.159 | 0.222 | 0.776 | 1.52 | 1.64 | 1.29 | -4.01 (inactive) | 0.457 | -0.388 | 0.88 | 0.733 (inactive) | 1.19 (inactive) | 15.6 (active) | 2.6 | 0.0474 (inactive) | 0.514 | -0.586 | 0.456 | 0.424
